Source: PubChem (National Center for Advancing Translational Sciences (NCATS))
Hits are enriched below; roughly 10% of the tested compounds scored in any of these assays.
Six1-Eya2 inh: blocks human Six1 binding to Eya2 | activity change, % (concentration not given with the values) | Q15475+O00167 | actives 0.56% (n = 360,000) | AlphaScreen GST-Six1/His-Eya2 binding, biochemical; stronger effect = lower value; in the data active = activity change below about -65%; inconclusive = mostly about -30% to -63%
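GST-Six1 + His-Eya2 (5X stock: 250/500 nM); Tris pH 8.0, 300 mM NaCl, 0.05% BSA, 0.02% Tween 20; GSH donor/Ni acceptor beads; 1 h 37 °C dark; AlphaScreen readout.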
BAZ2B inh: blocks human BAZ2B; Q9UIF8; AlphaScreen BAZ2B-H3K14Ac peptide displacement; Potency, µM (series often up to 114 µM), hits mostly inhibitors; actives 4.4% (n = 360,000); AID 504333; note: nearly all actives have a fitted effect of over 60% in size
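Multi-concentration screen (max 110 uM) measuring displacement of acetylated histone H3 peptide from BAZ2B by AlphaScreen, using 50 nM protein, 50 nM peptide and 10 ug/mL streptavidin donor plus Ni-chelate acceptor beads.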
CtBP-E1A blk: blocks the CtBP interaction with E1A. AlphaScreen GST-E1A/His-CtBP binding, 1536-well; stronger effect = lower value. activity change, % (no concentration beside the values). actives 0.49% (n = 340,000); in the data active = activity change below about -65%; inconclusive = mostly about -30% to -63%
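GST-E1A and His-tagged CtBP (125 nM each as 5X stock) were preincubated with pin-transferred compound for 2 h at 37 °C in the dark, then glutathione donor and nickel acceptor beads were added for 1 h before AlphaScreen reading.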
JMJD2A Tudor: JMJD2A Tudor domain (human) inhibition | O75164 | AlphaScreen JMJD2A-Tudor / H3K4me3 peptide binding | Potency, µM (highest dose often 114 µM), hits mostly inhibitors | actives 4.4% (n = 390,000); note: nearly all actives have a fitted effect of over 50% in size
Target sequence (O75164 whole entry, looked up, the tested form may be a part): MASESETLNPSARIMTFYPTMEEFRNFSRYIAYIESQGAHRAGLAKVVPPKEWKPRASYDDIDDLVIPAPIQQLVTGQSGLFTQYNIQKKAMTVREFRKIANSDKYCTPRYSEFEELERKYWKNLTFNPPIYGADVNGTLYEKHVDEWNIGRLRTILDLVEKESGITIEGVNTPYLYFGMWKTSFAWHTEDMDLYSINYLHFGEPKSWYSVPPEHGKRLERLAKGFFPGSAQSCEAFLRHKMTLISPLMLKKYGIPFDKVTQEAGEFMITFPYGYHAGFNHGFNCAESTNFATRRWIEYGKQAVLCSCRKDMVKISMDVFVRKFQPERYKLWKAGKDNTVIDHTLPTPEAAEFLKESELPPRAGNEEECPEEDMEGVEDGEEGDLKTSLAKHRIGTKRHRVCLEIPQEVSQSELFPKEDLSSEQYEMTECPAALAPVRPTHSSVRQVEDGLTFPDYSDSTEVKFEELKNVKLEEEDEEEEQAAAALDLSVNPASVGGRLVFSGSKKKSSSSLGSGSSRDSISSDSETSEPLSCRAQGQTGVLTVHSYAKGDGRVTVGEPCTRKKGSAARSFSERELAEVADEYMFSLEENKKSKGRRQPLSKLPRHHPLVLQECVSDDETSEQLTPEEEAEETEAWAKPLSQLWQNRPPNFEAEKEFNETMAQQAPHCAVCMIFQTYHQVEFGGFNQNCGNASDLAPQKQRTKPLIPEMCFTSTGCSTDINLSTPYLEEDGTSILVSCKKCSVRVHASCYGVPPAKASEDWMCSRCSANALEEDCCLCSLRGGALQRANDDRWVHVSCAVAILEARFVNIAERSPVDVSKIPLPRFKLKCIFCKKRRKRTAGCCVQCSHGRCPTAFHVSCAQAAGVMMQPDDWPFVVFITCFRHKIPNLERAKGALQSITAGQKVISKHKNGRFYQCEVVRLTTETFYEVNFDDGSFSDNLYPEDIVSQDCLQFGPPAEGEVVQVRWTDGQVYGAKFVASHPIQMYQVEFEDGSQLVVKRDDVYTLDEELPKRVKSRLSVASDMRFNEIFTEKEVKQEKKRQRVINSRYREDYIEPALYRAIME
HP1b chromo inh: HP1-beta chromodomain-methylated histone interaction inhibition; P83916; AlphaScreen HP1-beta / biotin-H3K9me3 peptide binding; Potency, µM (doses to about 114 µM), actives largely listed as inhibitors; actives 0.56% (n = 390,000); note: nearly all actives have a fitted effect of over 70% in size
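Compound inhibition of the preformed complex between 50 nM HP1-beta and 50 nM biotinylated H3K9me3 peptide was read by AlphaScreen. Buffer was PBS pH 7.4 with 0.01% Tween-20. Incubations ran 30 min at room temperature, with 10 ug/mL donor/acceptor beads.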
G9a inh: inhibitors of human histone lysine methyltransferase G9a. Q96KQ7. G9a H3K9 monomethylation, AlphaScreen, 2 h. Potency, µM (doses to about 102 µM), actives largely listed as inhibitors. actives 8.8% (n = 350,000). AID 504332; note: nearly all actives have a fitted effect of over 75% in size
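Chemiluminescent proximity detection of H3K9 monomethylation, read after 10 min bead incubation in the dark. Reaction: 20 nM G9a, 500 nM biotin-H3K9 peptide, 20 uM SAM cofactor, 2 h, room temperature, following 15 min enzyme-compound preincubation.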
Each line names hits and unclear results; the compound was inactive in the other large screens; ! = repeats disagree. Unless noted, calls come from the whole dose curve; as a rule, active = well fitted inhibition curve with a large enough effect; inconclusive = small, poorly fitted or top-dose-only effect; inactive = no such curve, though single readings can be large or run the other way.

O=C(NCc1ccncc1)C(=O)NCC1OCCN1S(=O)(=O)c1cc(F)ccc1F (stereo not given)	none (no result: BAZ2B inh, G9a inh)
O=C(O)/C=C/C(=O)NCc1cn(-c2ccccc2)nc1-c1cccc(Br)c1	G9a inh 35µM
COc1ccccc1OCc1nnc(SCC(=O)N2CCCCC2)n1-c1ccccc1	none
CCCCOc1ccc(OCCCN2CCOCC2)cc1	none
CC1=C(C(N)=O)C(c2ccccc2[N+](=O)[O-])n2ncnc2N1 (stereo not given)	JMJD2A Tudor 40µM, HP1b chromo inh inconclusive, G9a inh 28µM (no result: CtBP-E1A blk)
COc1ccc(-n2c(=S)[nH]c3cc(C(=O)NCCCN4CCOCC4)ccc3c2=O)cc1	G9a inh 28.2µM
COc1cc(C(=O)Nc2nnc(CC(C)(C)C)s2)c([N+](=O)[O-])cc1OC	none
COc1cc2ncnc(NCc3cccs3)c2cc1OC	G9a inh inconclusive
O=C(O)c1cc(O)c2c(c1)C(=O)c1cc(O)cc(O)c1C2=O	Six1-Eya2 inh inconclusive, BAZ2B inh 50µM, JMJD2A Tudor inconclusive
Cc1nc2cc(C(F)(F)F)ccc2n1CCNc1nc(-c2ccc(F)cc2)cs1	BAZ2B inh inconclusive, JMJD2A Tudor inconclusive, G9a inh 28µM
CCOc1ccc(Br)cc1/C(C)=N\NC1=NCCN1	G9a inh 56µM
Cc1[nH]c2ccc(-c3nnc(SCC(=O)NCc4ccco4)n3Cc3ccccc3)cc2c1C	BAZ2B inh 56µM, JMJD2A Tudor 56µM, G9a inh 40µM
COc1ccc(C)cc1Nc1n[n+](-c2ccccc2)c(-c2ccc(NC(C)=O)cc2)s1	BAZ2B inh inconclusive, G9a inh 32µM
O=C(c1ccc2c3c(cccc13)CC2)C1CCCN(Cc2cccnc2)C1 (stereo not given)	BAZ2B inh 45µM, JMJD2A Tudor inconclusive (no result: G9a inh)
Cc1noc(C)c1CSc1nnc(-c2ccccc2F)n1CCc1ccccc1	G9a inh 40µM
CC1CN(Cc2csc(-c3ccc(Cl)cc3)n2)CC(C)O1 (stereo not given)	BAZ2B inh 50µM, JMJD2A Tudor 10µM, HP1b chromo inh inconclusive, G9a inh 40µM
Cc1ccc(S(=O)(=O)N2CCN(C(C)CC(=O)O)CC2)cc1 (stereo not given)	BAZ2B inh 50.1µM, JMJD2A Tudor 5.62µM, HP1b chromo inh inconclusive, G9a inh 28.2µM
O=C(COc1ccc(S(=O)(=O)N2CCOCC2)cc1)N1CCOCC1	none
COc1cccc(-c2nc(N3CCCCC3C)c3ccccc3n2)c1O (stereo not given)	Six1-Eya2 inh inconclusive, BAZ2B inh inconclusive, JMJD2A Tudor 40µM, G9a inh 45µM
C=CCn1c(CC(=O)OC)csc1=Nc1ccc(C(C)=O)cc1	BAZ2B inh inconclusive, G9a inh inconclusive
O=C1Nc2cc(C(=O)N3CCN(c4ccccc4F)CC3)ccc2NC1CSCc1ccccc1F (stereo not given)	G9a inh inconclusive (no result: Six1-Eya2 inh, CtBP-E1A blk, JMJD2A Tudor, HP1b chromo inh)
O=C(Nc1nnc(SCC(=O)N2CCCC2)s1)C1CC(=O)N(c2ccc(F)cc2)C1 (stereo not given)	G9a inh 20µM
O=C(c1ccc(Cl)cc1)N1CCN(S(=O)(=O)/C=C/c2ccccc2)CC1	none
Fc1ccc(Br)cc1C1C=C(c2ccc(Br)cc2)Nc2nnnn21 (stereo not given)	G9a inh 11µM (no result: Six1-Eya2 inh, CtBP-E1A blk)
COc1ccc(N2CCN(C(=O)c3cc4c(-c5cccc(OC)c5)nn(C)c4s3)CC2)cc1	Six1-Eya2 inh inconclusive, BAZ2B inh 25µM, CtBP-E1A blk inconclusive, JMJD2A Tudor 40µM, HP1b chromo inh inconclusive, G9a inh inconclusive
CCOc1ccc(NS(=O)(=O)c2ccc(C(=O)NCC(c3ccc(OC)cc3)N3CCOCC3)cc2)cc1 (stereo not given)	G9a inh inconclusive
COc1ccc(/C=N/N2CCN(Cc3ccc(C)cc3)CC2)cc1Br	BAZ2B inh 35µM, JMJD2A Tudor 50µM, HP1b chromo inh inconclusive, G9a inh 45µM (no result: CtBP-E1A blk)
N#C/C(=C/C1=C(N2CCOCC2)C(=C/c2ccccc2)/CC1)C(=O)Nc1ccccc1F	JMJD2A Tudor 10µM, HP1b chromo inh 5µM (no result: BAZ2B inh, G9a inh)
Cc1c(C(=O)N2CCc3ccccc3C2)oc2ccccc12	none
O=C(Nc1nccs1)c1cc(-c2ccco2)nc2ccccc12	Six1-Eya2 inh inconclusive, BAZ2B inh 50µM, CtBP-E1A blk inconclusive, G9a inh inconclusive
Fc1ccc(Nc2nc(N/N=C/c3ccco3)nc(N3CCCCC3)n2)cc1	BAZ2B inh inconclusive, JMJD2A Tudor inconclusive, G9a inh 40µM (no result: CtBP-E1A blk)
CSc1ccc(NC(=O)NCCCN2CCC(Cc3ccccc3)CC2)cc1	Six1-Eya2 inh inconclusive, BAZ2B inh 39.8µM, JMJD2A Tudor inconclusive, G9a inh inconclusive (no result: CtBP-E1A blk)
Nc1nc(-c2ccccc2)nc2sc3c(c12)CCCC3	none
CC1(C(=O)NS(=O)(=O)c2ccc(Cl)cc2)CCN1C(=O)c1ccco1 (stereo not given)	none (no result: BAZ2B inh, JMJD2A Tudor, HP1b chromo inh, G9a inh)
COc1ccc(OC)c(-c2nnc3n2N=C(c2c(OC)cccc2OC)CS3)c1	none (no result: Six1-Eya2 inh, BAZ2B inh, CtBP-E1A blk, HP1b chromo inh, G9a inh)
Cc1cc(O)c2c(c1)OC1(C)CCC3C(C)(C)CCCC34COC2C14 (stereo not given)	none (no result: Six1-Eya2 inh, BAZ2B inh, CtBP-E1A blk, JMJD2A Tudor, HP1b chromo inh)
Cc1ccccc1NC(=O)Cn1cnc2c(oc3nc4c(cc32)CCCC4)c1=O	BAZ2B inh inconclusive, G9a inh inconclusive
O=C1CN(S(=O)(=O)c2c(F)cccc2F)CCN1S(=O)(=O)c1ccc2c(c1)OCCO2	none (no result: Six1-Eya2 inh, BAZ2B inh, CtBP-E1A blk, HP1b chromo inh, G9a inh)
Cc1ccccc1Nc1nc(NCc2ccco2)c2ccccc2n1	BAZ2B inh inconclusive, JMJD2A Tudor 56µM, HP1b chromo inh inconclusive, G9a inh inconclusive
Cc1ccc(-n2nnnc2SCC(=O)Nc2ccc(N3CCN(C)CC3)cc2)c(C)c1	BAZ2B inh inconclusive, G9a inh 50.1µM (no result: CtBP-E1A blk)
CN(C)C(=O)c1ccc(NC(=O)COC(=O)C2CCN(S(=O)(=O)c3ccc4c(c3)OCCO4)CC2)cc1	G9a inh 40µM
CCOc1ccc(N=Nc2c(N)[nH][nH]c2=O)cc1	BAZ2B inh inconclusive, JMJD2A Tudor 79µM, G9a inh 3.5µM
O=C(NCC1CCN(c2ccc(S(=O)(=O)N3CCOCC3)cc2)CC1)Nc1ccccc1	none
O=c1c2ccccc2sn1-c1cc(S(=O)(=O)N2CCOCC2)ccc1N1CCOCC1	BAZ2B inh 3.55µM, JMJD2A Tudor 3.98µM, HP1b chromo inh 8.91µM (no result: G9a inh)
Cc1c(CCC(=O)NCc2cccc(Cl)c2)c(=O)oc2c(C)c(O)ccc12	none (no result: Six1-Eya2 inh, CtBP-E1A blk)
C[C@](Cc1ccc(O)c(O)c1)(NN)C(=O)O	G9a inh 2.2µM (no result: Six1-Eya2 inh, BAZ2B inh, CtBP-E1A blk, JMJD2A Tudor, HP1b chromo inh)
O=S(=O)(NCc1ccco1)c1ccc2ccccc2c1	BAZ2B inh inconclusive
O=C(Nc1ccccc1)C1=C(O)CC(c2ccc(Cl)cc2)N2CCN=C12 (stereo not given)	none
CCN1CCN(c2ccc(S(=O)(=O)N3CCOCC3)cc2NC(=O)c2ccc(Cl)cc2Cl)CC1	G9a inh 13µM
COc1cc(NC(=O)C(OC(=O)CNC(=O)c2ccccc2)c2ccccc2)cc(C(F)(F)F)c1 (stereo not given)	none (no result: Six1-Eya2 inh, BAZ2B inh, CtBP-E1A blk, HP1b chromo inh, G9a inh)
O=C(c1cc2c(s1)CCCC2)N1CCN(C(=O)C2CCCO2)CC1 (stereo not given)	G9a inh 16µM
